{
  "source": "PubChem BioAssay (NCI)",
  "note": "This is part of a sample that, as a whole, favours compounds with a hit. Of some 79,000 tested, about 15% had one in any assay. Values without a mark were called inactive. Activity calls are given as the source filed them. No stated cut-off is given here; in the data, active means growth inhibition above about 70%; inactive means the rest.",
  "data": [
    {"assay": "NCI Yeast Anticancer Drug Screen. Data for the mlh1 rad18 strain (AID 175)", "conditions": "S. cerevisiae mlh1 rad18 strain growth inhibition; at 50.0 µM; stronger effect = higher value", "in_short": "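Steps: expose repair-defective yeast to compound; measure growth; express inhibition against vehicle-treated controls.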", "values": [
      {"compound": "CCOC(=O)c1c(N)sc2c1C(C(=O)OCC)CCC2", "note": "(stereo not given)", "growth inhibition": "-11.7%"},
      {"compound": "Cc1cc(N(CCCOS(C)(=O)=O)CCCOS(C)(=O)=O)ccc1C=Nc1cc(Cl)c(O)c(Cl)c1", "growth inhibition": "54.5%"},
      {"compound": "COc1ccc2c(c1)OC[C@@H]1c3cc(NS(=O)(=O)c4ccccc4)cc(OC)c3O[C@H]21", "growth inhibition": "52.6%"},
      {"compound": "CC(NC(=O)N=Nc1ccccc1)C(=O)O", "note": "(stereo not given)", "growth inhibition": "6.2%"},
      {"compound": "O=C1CSC(/C(=C\\c2ccc(Cl)cc2)c2nc3ccccc3[nH]2)=N1", "growth inhibition": "4.3%"},
      {"compound": "Oc1ccc(Br)cc1/C=N\\NC(=S)Nc1ccc2cn[nH]c2c1", "growth inhibition": "40.4%"},
      {"compound": "Cc1cc2c(cc1C)NC(C)CC(=O)N2", "note": "(stereo not given)", "growth inhibition": "21.7%"},
      {"compound": "COC(=O)/C=C/C(=N/N(C)c1ccccc1)c1ccccc1", "growth inhibition": "-5.15%"},
      {"compound": "Fc1ccc(C=C2c3ccccc3-c3ccccc32)cc1", "growth inhibition": "-3.6%"},
      {"compound": "COC(=O)Nc1nc2ccc(-n3c(C)nc4ccccc4c3=O)cc2[nH]1", "growth inhibition": "15.8%"},
      {"compound": "CCOC(=O)c1sc(N)nc1O", "growth inhibition": "-8.8%"},
      {"compound": "COc1ccccc1NC(=O)Cc1nc(=O)[nH]c(=O)[nH]1", "growth inhibition": "-9.55%"},
      {"compound": "CCCCCCCCSC(SCCCCCCCC)=C1C(=O)N(c2ccccc2)N=C1C", "growth inhibition": "-13%"},
      {"compound": "NC(=O)/C(=N/O)c1ccccc1", "growth inhibition": "-7.6%"},
      {"compound": "O=C1CN(CCN2CCCCC2)CC(=O)N2CCCCN12", "growth inhibition": "-10.8%"},
      {"compound": "CC1=NOC(=O)/C1=C/c1ccc(C)cc1", "growth inhibition": "8.05%"},
      {"compound": "CC(=O)Nc1ccc(S(=O)(=O)c2ccc(NC(C)=O)cc2)cc1", "growth inhibition": "-40.8%"},
      {"compound": "CCN(CC)CCOc1cccc(Oc2ccccc2)c1", "growth inhibition": "84% (active)"},
      {"compound": "COc1cccc2c1c1ccc3c(c1n2C)C(=O)C=CC3=O", "growth inhibition": "20.6%"},
      {"compound": "CCn1c(=O)c2[nH]c(-n3c(Cl)nc4c3c(=O)n(CC)c(=O)n4CC)nc2n(CC)c1=O", "growth inhibition": "21.4%"},
      {"compound": "C/C(=N\\NS(=O)(=O)c1ccc(C)cc1)P(=O)(O)O", "growth inhibition": "22.6%"},
      {"compound": "Cc1ccc2ccccc2[n+]1CC(=O)c1ccc([N+](=O)[O-])cc1", "growth inhibition": "-12.4%"},
      {"compound": "COc1ccc(NC(=O)CCc2cc(C(C)(C)C)n[nH]2)cc1", "growth inhibition": "-8.5%"},
      {"compound": "CS/C(=C\\c1ccc2cc(C)ccc2[n+]1C)N1CCOCC1", "growth inhibition": "-56.5%"},
      {"compound": "C=C(CN(C)C)c1ccccn1", "growth inhibition": "-17.6%"},
      {"compound": "CC(C)(C)c1cc(C(=O)O)c2c(c1)C(=O)OC2(c1ccccc1)c1ccccc1C(=O)O", "note": "(stereo not given)", "growth inhibition": "31.2%"},
      {"compound": "Cc1cc(=O)oc2c(CNC(CC(C)C)C(=O)O)c(O)ccc12", "note": "(stereo not given)", "growth inhibition": "-63.1%"},
      {"compound": "COC(=O)CC(C)N(c1cccc(Cl)c1)S(=O)(=O)c1ccc(C)cc1", "note": "(stereo not given)", "growth inhibition": "32.5%"},
      {"compound": "CC(=C/c1ccccc1)/C=C1/NC(=S)N(CN2CCCCCC2)C1=O", "growth inhibition": "-14.8%"},
      {"compound": "Cc1cc(NCCN(C)C)nc(Nc2ccc(Cl)cc2)n1", "growth inhibition": "54.8%"},
      {"compound": "CC(CCC(=O)O)[C@H]1CCC2[C@@H]3CC[C@@H]4CC(O)CC[C@]4(C)C3CC[C@@]21C", "note": "(stereo not given in full)", "growth inhibition": "-26.7%"},
      {"compound": "CC/C(C=O)=C\\NC(=O)Nc1ccccc1", "growth inhibition": "1.1%"},
      {"compound": "C=CCNC(=O)CCCCCCC/C=C\\CCCCCCCC", "growth inhibition": "9.4%"},
      {"compound": "N#C/C(=C\\c1cccs1)C(=O)c1ccco1", "growth inhibition": "-5.85%"},
      {"compound": "c1ccc2c(c1)OP1(=NP3(=NP4(=NP5(=N1)Oc1ccccc1-c1ccccc1O5)Oc1ccccc1-c1ccccc1O4)Oc1ccccc1-c1ccccc1O3)Oc1ccccc1-2", "growth inhibition": "17.2%"},
      {"compound": "CN(C)C(=O)C1Cc2ccccc2CC1C(=O)N(C)C", "note": "(stereo not given)", "growth inhibition": "-9.75%"},
      {"compound": "CCCCCC(O)(CCCC)CCCC", "growth inhibition": "-1.15%"},
      {"compound": "COc1cc(OC)c(C(=O)/C=C/c2ccncc2)cc1C(=O)O", "growth inhibition": "-5.85%"},
      {"compound": "C[C@H]1CC[C@@H](C(C)(C)O)CC2=C1CC[C@@H]2C", "growth inhibition": "-26.4%"},
      {"compound": "Cn1c(N2CCCC2)c(C=O)c(=O)n(C)c1=O", "growth inhibition": "-15.1%"}
    ]}
  ]
}
